Source: PubChem BioAssay (Tox21)
“And” between values parts separate entries of the source, which are not always exact repeats. Equal entries are not always repeated. Inconclusive results are not listed. A call without a number means that no potency is given here. The source made the active and inactive calls. Unless noted, calls come from the whole dose curve; as a rule, active = well fitted curve in the direction sought with a large enough effect in the repeat runs; inconclusive = weak or mixed curves; inactive = no such curve, though single readings can be large; an effect the other way counts as inactive or inconclusive.

Legend:
[1] = qHTS assay to identify small molecule agonists of the RXR signaling pathway - cell viability counter screen (AID 1159529); note: nearly all actives have a fitted effect of over 50% in size; note: potency is the fitted concentration of half-maximal effect
Method in brief: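 CellTiter-Glo luminescence gave viability in the wells also read for beta-lactamase. Cells (RXR-alpha-UAS-bla HEK 293T, 2% charcoal-stripped FBS medium) had 5 hr plating, then 16 hr compound exposure at 37 C; tetraoctyl ammonium bromide served as positive control.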

[2] = qHTS assay to identify small molecule antagonists of the retinoid acid receptor (RAR) signaling pathway - cell viability counter screen (AID 1159551); note: nearly all actives have a fitted effect of over 35% in size; note: potency is the fitted concentration of half-maximal effect
Method in brief: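 Luminescent ATP quantitation (CellTiter-Glo) gave cell viability in C3RL4 cells exposed to test chemicals for 6 h at 37 C alongside 1 uM final retinol.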

[3] = qHTS assay to identify small molecule antagonists of the estrogen related receptor (ERR) signaling pathway from Tox21 library - cell viability counter screen (AID 1224834); note: nearly all actives have a fitted effect of over 30% in size; note: potency is the fitted concentration of half-maximal effect
Method in brief: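 Fluorescence from CellTiter-Fluor gives the viability read-out, taken 30 min after reagent addition. Before that, ERR cells seeded 6 h earlier were incubated with compounds for 17.5 h at 37 C.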

[4] = target: Luciferin 4-monooxygenase (Photinus pyralis) (UniProt P08659); assay: qHTS assay to identify small molecule inhibitors of firefly luciferase (AID 1224835); note: nearly all actives have a fitted effect of over 25% in size; note: potency is the fitted concentration of half-maximal effect
Luciferin 4-monooxygenase (Photinus pyralis), sequence (P08659 whole entry, looked up): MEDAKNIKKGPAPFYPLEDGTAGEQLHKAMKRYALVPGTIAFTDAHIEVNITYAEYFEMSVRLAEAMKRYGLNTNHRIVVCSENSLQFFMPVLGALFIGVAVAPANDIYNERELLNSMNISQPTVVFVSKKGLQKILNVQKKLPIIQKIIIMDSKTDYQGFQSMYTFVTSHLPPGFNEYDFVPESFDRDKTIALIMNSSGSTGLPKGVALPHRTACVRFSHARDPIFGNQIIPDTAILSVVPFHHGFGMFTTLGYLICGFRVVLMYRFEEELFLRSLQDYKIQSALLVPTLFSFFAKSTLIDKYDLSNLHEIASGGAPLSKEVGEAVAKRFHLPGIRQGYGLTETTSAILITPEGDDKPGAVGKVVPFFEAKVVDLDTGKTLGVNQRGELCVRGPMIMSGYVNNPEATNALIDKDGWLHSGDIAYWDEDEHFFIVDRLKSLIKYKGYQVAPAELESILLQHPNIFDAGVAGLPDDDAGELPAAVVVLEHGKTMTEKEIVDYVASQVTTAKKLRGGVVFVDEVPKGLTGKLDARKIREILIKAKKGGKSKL
Method in brief: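 Biochemical qHTS: compounds run as interplate titrations against purified firefly enzyme, with D-luciferin and ATP each at its KM concentration. Light output recorded by CCD imaging.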

[5] = qHTS assay to identify small molecule agonists of the constitutive androstane receptor (CAR) signaling pathway - cell viability counter screen (AID 1224836); note: nearly all actives have a fitted effect of over 45% in size; note: potency is the fitted concentration of half-maximal effect
Method in brief: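 Cell viability multiplexed with the CAR agonist screen: CellTiter-Fluor fluorescence after 23 hr at 37 C. HepG2-CYP2B6-hCAR cells got compounds at 15 concentrations with PK11195 at 0.75 uM final.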

[6] = qHTS assay to identify small molecule antagonists of the constitutive androstane receptor (CAR) signaling pathway - cell viability counter screen (AID 1224837); note: nearly all actives have a fitted effect of over 45% in size; note: potency is the fitted concentration of half-maximal effect
Method in brief: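 HepG2-CYP2B6-hCAR cells, 2500/well, 4 hr pre-incubation; compound titration, 15 conc.; CITCO 50 nM final; 23 hr, 37 C/5% CO2; CellTiter-Fluor, fluorescence intensity.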

[7] = target: Nuclear receptor subfamily 1 group I member 3 (Homo sapiens) (UniProt Q14994); assay: qHTS assay to identify small molecule antagonists of the constitutive androstane receptor (CAR) signaling pathway (AID 1224838);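 note: HepG2 cells stably expressing hCAR with CYP2B6 luciferase reporter stimulated by CITCO; nearly all actives have a fitted effect of over 40% in size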; note: potency is the fitted concentration of half-maximal effect
Nuclear receptor subfamily 1 group I member 3 (Homo sapiens), sequence (Q14994 whole entry, looked up): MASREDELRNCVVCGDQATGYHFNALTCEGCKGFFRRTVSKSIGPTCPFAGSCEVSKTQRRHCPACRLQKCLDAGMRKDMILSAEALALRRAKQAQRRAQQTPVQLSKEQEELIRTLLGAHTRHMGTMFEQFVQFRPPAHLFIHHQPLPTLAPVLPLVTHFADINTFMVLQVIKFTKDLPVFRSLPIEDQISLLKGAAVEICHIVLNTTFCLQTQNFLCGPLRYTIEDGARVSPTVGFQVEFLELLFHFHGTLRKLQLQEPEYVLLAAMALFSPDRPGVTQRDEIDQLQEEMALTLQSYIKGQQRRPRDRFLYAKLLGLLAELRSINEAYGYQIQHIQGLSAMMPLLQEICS
Method in brief: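 HepG2-CYP2B6-hCAR cells; 4 h pre-incubation; cpd (15 conc) + CITCO 50 nM final; 24 h, 37 C/5% CO2; ONE-Glo, luminescence.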

[8] = target: Nuclear receptor subfamily 1 group I member 3 (Homo sapiens) (UniProt Q14994); assay: qHTS assay to identify small molecule agonists of the constitutive androstane receptor (CAR) signaling pathway (AID 1224839); note: nearly all actives have a fitted effect of over 15% in size; note: potency is the fitted concentration of half-maximal effect
Method in brief: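 Luminescent ONE-Glo read-out after 24 hr, 37 C exposure of double-stable HepG2-CYP2B6-hCAR reporter cells to a 15-point compound series, in the presence of 0.75 uM PK11195 (final).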

[9] = qHTS assay to identify small molecule antagonists of the estrogen related receptor signaling pathway with the pleiotropic PPARgamma coactivator (PGC) from Tox21 10K library (AID 1224841; call rule not given here; note: actives are mostly falling curves and most rising ones were filed inactive; nearly all actives have a fitted effect of over 50% in size; note: potency is the fitted concentration of half-maximal effect)
Method in brief: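 PGC/ERR cell line, 2,000 cells/well; 6 h pre-incubation 37 C/5% CO2; compounds (DMSO) pinned in; 18 h, 37 C; One-Glo, 30 min RT; luminescence.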

[10] = qHTS assay to identify small molecule agonists of the estrogen related receptor signaling pathway with the pleiotropic PPARgamma coactivator (PGC) from Tox21 10K library (AID 1224842); note: nearly all actives have a fitted effect of over 15% in size
Method in brief: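 PGC/ERR reporter cell line, 2,000 cells per well, incubated 6 h at 37 C before 23 nL compound in DMSO was added. After 18 h at 37 C, One-Glo luminescence read following 30 min at room temperature.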

[11] = target: Thyrotropin receptor (Homo sapiens) (UniProt P16473); assay: qHTS assay to identify small molecule agonists of the thyroid stimulating hormone receptor (TSHR) signaling pathway (AID 1224843; calls by dose curve; note: nearly all actives have a fitted effect of over 45% in size; note: potency is the fitted concentration of half-maximal effect)
Thyrotropin receptor (Homo sapiens), sequence (P16473 whole entry, looked up): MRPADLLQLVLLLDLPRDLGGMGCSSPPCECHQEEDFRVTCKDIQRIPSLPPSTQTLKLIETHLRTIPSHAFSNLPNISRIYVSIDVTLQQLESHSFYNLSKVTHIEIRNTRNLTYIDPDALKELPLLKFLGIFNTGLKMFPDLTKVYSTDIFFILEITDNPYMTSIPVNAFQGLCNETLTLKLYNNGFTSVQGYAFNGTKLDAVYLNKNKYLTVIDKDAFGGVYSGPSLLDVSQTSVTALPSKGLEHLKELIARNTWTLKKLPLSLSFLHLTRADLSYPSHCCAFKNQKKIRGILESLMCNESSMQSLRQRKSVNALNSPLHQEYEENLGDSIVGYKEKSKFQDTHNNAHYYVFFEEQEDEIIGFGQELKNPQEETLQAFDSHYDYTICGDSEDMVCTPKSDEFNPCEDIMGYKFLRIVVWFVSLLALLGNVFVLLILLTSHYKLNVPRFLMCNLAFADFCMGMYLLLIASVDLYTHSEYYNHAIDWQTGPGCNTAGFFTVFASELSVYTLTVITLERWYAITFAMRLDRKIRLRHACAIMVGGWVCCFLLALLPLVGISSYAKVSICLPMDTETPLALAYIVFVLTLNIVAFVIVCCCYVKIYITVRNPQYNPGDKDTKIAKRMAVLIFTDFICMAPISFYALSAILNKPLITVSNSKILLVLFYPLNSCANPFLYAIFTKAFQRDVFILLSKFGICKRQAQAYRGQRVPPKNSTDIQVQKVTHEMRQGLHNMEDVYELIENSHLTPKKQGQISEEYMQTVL
Method in brief: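 TSHR-HEK293 cells in agonist mode, 30 min room-temperature step, then cAMP measured by competitive HTRF (cAMP-d2 with anti-cAMP cryptate) after 1 h at room temperature. Tested at 15 concentrations in triplicate.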

[12] = qHTS assay to identify small molecule antagonists of the estrogen related receptor signaling pathway with the pleiotropic PPARgamma coactivator (PGC) from Tox21 10K library - cell viability counter screen (AID 1224840; active = well fitted cell-killing curve with a large enough effect in the repeat runs, not every such curve was filed as active; note: nearly all actives have a fitted effect of over 40% in size; note: potency is the fitted concentration of half-maximal effect)
Method in brief: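 PGC/ERR cells, 2,000/well; 6 h pre-incubation 37 C/5% CO2; cpd in DMSO via pin tool; 17.5 h 37 C; CellTiter-Fluor, 30 min; fluorescence.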

[13] = qHTS assay to identify small molecule agonists of the retinoic acid receptor (RAR) signaling pathway (AID 1159553)
Method in brief: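 Luminescence from a RARE-driven luciferase reporter in C3RL4 cells served as the read-out, measured after 30 min with detection reagent at room temperature. Compounds in DMSO were applied for 6 hr at 37 C following overnight seeding.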

Structure (SMILES)	Potency [1]	Potency [2]	Potency [3]	Potency [4]	Potency [5]	Potency [6]	Potency [7]	Potency [8]	Potency [9]	Potency [10]	Potency [11]	Potency [12]	Potency [13]
Clc1ccc(C2(Cn3cncn3)OCCO2)c(Cl)c1	inactive	inactive	inactive	inactive	inactive	inactive	inactive	inactive	inactive	inactive	inactive	–	–
OCC(Br)CBr (stereo unspecified)	inactive	inactive	inactive	inactive	inactive	inactive	inactive	inactive	–	–	inactive	–	–
CCn1cc[n+](C)c1 (tested in a mixture with another compound)	inactive	inactive	inactive	inactive	inactive	inactive	–	–	–	–	–	inactive	–
O=C(CCCCl)c1ccc(F)cc1	inactive	inactive	inactive	15.5 µM (active)	inactive	inactive	inactive	–	–	–	inactive	inactive	–
Cc1cnc2c(C(=O)O)c(Cl)ccc2c1	inactive	inactive	inactive	inactive	inactive	inactive	–	–	inactive	inactive	–	inactive	–
CNC(C)(C)Cc1ccccc1	inactive	inactive	inactive	inactive	inactive	inactive	inactive	–	–	–	inactive	inactive	–
CC(C)N(C(=O)SC/C(Cl)=C/Cl)C(C)C	inactive	inactive	inactive	inactive	inactive	inactive	inactive	inactive	–	–	17.3 µM (active)	inactive	–
CCCC[N+]1(C)CCCC1 (tested in a mixture with another compound)	inactive	inactive	inactive	inactive	inactive	inactive	–	–	–	–	–	inactive	–
CCC(C)Br (stereo unspecified)	inactive	inactive	inactive	inactive	inactive	inactive	inactive	inactive	–	–	inactive	inactive	–
CNN	inactive	inactive	inactive	inactive	inactive	inactive	–	–	–	–	–	inactive	–
COc1cnc(OC)n2nc(NS(=O)(=O)c3c(OCC(F)F)cccc3C(F)(F)F)nc12	inactive	inactive	inactive	inactive	inactive	inactive	–	inactive	inactive	inactive	–	inactive	–
ClC1=C(Cl)[C@]2(Cl)[C@H]3[C@H]([C@@H]4C=C[C@H]3C4)[C@@]1(Cl)C2(Cl)Cl	49 µM (active)	inactive	inactive	inactive	inactive	inactive	inactive	13.7 µM (active)	–	–	19.3 µM (active) and 13.7 µM (active)	inactive	–
CC(Cc1ccc(OCC(=O)O)cc1)NCC(O)c1csc(C(F)(F)F)n1 (stereo unspecified)	inactive	inactive	inactive	inactive	inactive	inactive	–	inactive	–	–	inactive	–	–
[F][Sn]([c]1ccccc1)([c]1ccccc1)[c]1ccccc1	0.692 µM (active)	17.2 µM (active)	1.09 µM (active)	5.03 µM (active)	1.09 µM (active)	1.09 µM (active)	–	–	–	–	–	0.611 µM (active)	–
O=c1c2ccccc2c(=O)c2c1cc(Cl)c1[nH]c3c([nH]c12)c(Cl)cc1c(=O)c2ccccc2c(=O)c13	inactive	inactive	inactive	56.4 µM (active)	inactive	inactive	–	inactive	–	inactive	inactive	inactive	–
Cc1ccc(C)c2ccccc12	inactive	inactive	inactive	inactive	inactive	inactive	–	inactive	–	–	–	inactive	–
C=CCBr	inactive	inactive	inactive	inactive	inactive	inactive	inactive	inactive	–	–	inactive	inactive	–

Structure (SMILES)	Potency [1]	Potency [2]	Potency [3]	Potency [4]	Potency [5]	Potency [6]	Potency [7]	Potency [8]	Potency [9]	Potency [10]	Potency [11]	Potency [12]	Potency [13]
O=S1OCC2C(CO1)C1(Cl)C(Cl)=C(Cl)C2(Cl)C1(Cl)Cl (stereo unspecified)	48.9 µM (active)	54.5 µM (active)	54.5 µM (active)	inactive	inactive	inactive	–	30.7 µM (active) and 17.2 µM (active)	–	–	4.33 µM (active) and 8.63 µM (active)	–	–
Nc1cc(Cl)ccc1Cl	inactive	inactive	inactive	inactive	inactive	inactive	inactive	inactive	–	inactive	inactive	–	–
CC(O)C(=O)[O][Hg][c]1ccccc1 (stereo unspecified)	1.95 µM (active)	13.7 µM (active)	4.33 µM (active)	3.99 µM (active)	4.86 µM (active)	4.86 µM (active)	4.33 µM (active)	inactive	4.86 µM (active)	–	2.43 µM (active)	3.06 µM (active)	–
C[C@@H]1CC2=CC(=O)CC[C@@H]2[C@H]2CC[C@@]3(C)[C@@H](CC[C@]3(C)O)[C@@H]21	inactive	inactive	inactive	inactive	inactive	inactive	inactive	inactive	–	inactive	inactive	inactive	–
CCOP(=O)(OCC)Oc1cc(C)nc(C(C)C)n1	inactive	inactive	inactive	inactive	inactive	inactive	–	–	inactive	inactive	inactive	inactive	–
COc1ccc2c(c1OC)C(=O)O[C@@H]2[C@H]1c2cc3c(cc2CCN1C)OCO3	inactive	inactive	9.59 µM (active)	inactive	7.62 µM (active)	7.62 µM (active)	–	inactive	–	–	inactive	–	–
Oc1ccc(Cl)c(Cl)c1	inactive	inactive	inactive	inactive	inactive	inactive	inactive	inactive	–	inactive	–	inactive	–
CCOP(=O)(Sc1ccccc1)Sc1ccccc1	inactive	inactive	inactive	inactive	inactive	inactive	inactive	21.7 µM (active)	–	–	–	inactive	–
N#CSCc1ccccc1	inactive	inactive	inactive	inactive	inactive	inactive	–	inactive	–	–	inactive	–	–
CN=C=O	inactive	inactive	inactive	inactive	inactive	inactive	inactive	inactive	inactive	inactive	inactive	inactive	–
Oc1cc(Cl)cc(Cl)c1	inactive	inactive	inactive	inactive	inactive	inactive	inactive	–	–	inactive	–	inactive	–
CN(C)CCc1c[nH]c2ccccc12	inactive	inactive	inactive	inactive	inactive	inactive	inactive	inactive	–	–	inactive	–	–
COC(=O)C(C)N(C(=O)c1ccco1)c1c(C)cccc1C (stereo unspecified)	inactive	inactive	inactive	inactive	inactive	inactive	inactive	15.3 µM (active)	–	inactive	inactive	–	–
CCCCc1ccccc1	inactive	inactive	inactive	inactive	inactive	inactive	–	inactive	–	–	inactive	inactive	–
CC(=O)C(Cl)C(=O)N(C)C (stereo unspecified)	inactive	inactive	inactive	inactive	inactive	inactive	–	inactive	–	–	inactive	inactive	–
COc1ccc2c3c1O[C@H]1[C@H](O)CC[C@H]4[C@@H](C2)N(C)CC[C@@]341	inactive	inactive	inactive	inactive	inactive	inactive	inactive	inactive	–	–	–	inactive	–
CO/N=C(\C(=O)OC)c1ccccc1CO/N=C(\C)c1cccc(C(F)(F)F)c1	inactive	–	inactive	inactive	–	inactive	inactive	8.63 µM (active)	–	–	–	inactive	inactive
